Bioassay records: PubChem, National Center for Advancing Translational Sciences (NCATS)
Rows were chosen to be rich in hits. Some 19% of all compounds tested hit in one or more screens of this group.
KB-3-1 tox = kills parental KB-3-1 adenocarcinoma cells; hit rate 1.4% among 400,000; Potency, µM (highest dose often 46.1 µM), actives largely listed as cytotoxic; AID 1347075; KB-3-1 viability, CellTiter-Glo ATP luminescence, 72 h; also: nearly all actives have a fitted effect of over 60% in size
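Cytotoxicity measured as CellTiter-Glo luminescence after 72 h at 37 C. Compound titrations were pinned onto drug-naive KB-3-1 parental adenocarcinoma cells grown in DMEM with 10% FBS, and normalized data fitted to concentration-response curves.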
DT40 TDP1 no CPT = qHTS for Inhibitors of human tyrosyl-DNA phosphodiesterase 1 (TDP1): qHTS in cells in absence of CPT. hit rate 15% among 420,000. AID 686978, 2013. Potency, µM (doses to about 46.2 µM), for inactives: top-dose activity change, negative = growth inhibition, usual class: inhibitors. DT40 Tdp1-/- hTDP1 cells, no CPT, ATP luminescence, 48 h; also: nearly all actives have a fitted effect of over 55% in size
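Luminescent ATP content (CellTiter-Glo) served as the growth readout. Knockout chicken DT40 cells expressing human TDP1 were exposed to compounds without camptothecin for a minimum 48 hr at 37 °C.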
KB-V1 MDR tox = kills drug-selected multidrug resistant KB-V1 cells; KB-V1 MDR cells viability, CellTiter-Glo, 72 h; Potency, µM (highest dose often 46.1 µM), usual class: cytotoxic; hit rate 3.4% among 400,000; also: nearly all actives have a fitted effect of over 60% in size
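Readout: CellTiter-Glo luminescence, 10 min after addition. Cells: KB-V1 MDR subline, 72 h at 37 degrees C with compound. Analysis: corrected, normalized data fitted to concentration-effect curves.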
HT1080 IDH1KD tx = HT-1080 IDH1 knockdown cell toxicity (counter line). HT-1080 IDH1 knockdown viability, ATP luminescence, 48 h. hit rate 2% among 360,000. AID 686971. Potency, µM (doses to about 46.1 µM), without a hit: top-dose activity, negative = toxicity, usual class: cytotoxic;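 also: 0% = DMSO wells and -100% = cell-free medium wells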
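Assay cells: HT-1080 with IDH1 knockdown, 750 per well, RPMI/5% FBS. Exposure: 48 h at 37 °C following 2 h pre-incubation. Read: CellTiter-Glo luminescence; fitted concentration-response, curve class assigned.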
DT40 TDP1 CPT = growth inhibition of DT40 Tdp1-/-;hTDP1 cells with camptothecin (screen for TDP1 inhibitors). Potency, µM (top dose mostly 46.2 µM), for inactives: at the top dose activity change, negative = growth inhibition, actives largely listed as inhibitors. chicken DT40 Tdp1-/-;hTDP1 cells + 20 nM CPT, ATP luminescence, 48 h. hit rate 12% among 420,000. AID 686979; also: nearly all actives have a fitted effect of over 55% in size
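Chicken DT40 Tdp1-/- cells stably complemented with human TDP1 were seeded at 400 cells/well in medium containing 20 nM camptothecin, exposed to pin-transferred compounds, and grown at 37 °C for at least 48 hr. Viability was read as ATP luminescence.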
HT1080-NT tox = kills 2HG-producing HT-1080-NT fibrosarcoma cells; AID 686970; Potency, µM (highest dose often 46.1 µM), for the others: at the top dose activity, negative = less viability, usual class: cytotoxic; HT-1080-NT fibrosarcoma viability, CellTiter-Glo ATP luminescence, 48 h; hit rate 1.6% among 360,000;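 also: NT is the 2HG producing partner of a matched IDH1 knockdown line; 0% = DMSO-treated cells and -100% = media-only wells without cells; nearly all actives have a fitted effect of over 55% in size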
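Luminescent CellTiter-Glo readout after 48 hours of compound exposure at 37 degrees C defined viability of HT-1080-NT cells. Activity was normalized to DMSO wells and cell-free media wells; concentration-response curves were fitted and assigned curve classes.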
* = called active by the depositor; i = inactive; ? = inconclusive; . = not tested or not shown; [ ] = remark or other dose. Calls follow the shape of the dose curve; as a rule, active = well fitted curve in the direction sought with a large enough effect; inconclusive = small, poorly fitted or top-dose-only effect, or another doubt; inactive = no such curve, though single readings can be large; an effect the other way counts as inactive or inconclusive. Unless noted, % is scaled to controls: 0 for no effect and ±100 for the full control effect; potency is read from the fitted curve at half-maximal effect.

SMILES | KB-3-1 tox | DT40 TDP1 no CPT | KB-V1 MDR tox | HT1080 IDH1KD tx | DT40 TDP1 CPT | HT1080-NT tox
COc1ccc(-c2cc(C(=O)Nc3cccnc3)c3ccccc3n2)cc1OC | ? | 23µM* | 9.2µM* | -15% | 23µM* | -5%
CC(C)Oc1ccc(CNC(=O)c2ccccc2NC(=O)c2nsc3ccccc23)cc1 | i | ? | i | . | ? | .
Oc1ccc(C[C@H]2CNC(=S)N2CC2CCCN2C[C@H](Cc2ccccc2)N2C[C@H](Cc3ccc(O)cc3)N(CCc3ccccc3)C2=S)cc1 (some centres not stated) | ? | 23µM* | ? | ? | 23µM* | -20%
COc1cccc(N(Cc2nnc3n2CCCCC3)C(=O)Nc2cccc(Cl)c2)c1 | i | -19% | i | . | -23% | .
CCn1c(C2CC(=O)N(c3ccc(C)c(C)c3)C2)nc2ccccc21 (configuration not stated) | i | 18µM* | i | -6% | ? | -4%
COC(=O)[C@@]12C[C@@H](CC(=O)N3CCOCC3)C(=O)N(CCc3ccc(OC)c(OC)c3)C1=CCC(C)(C)C2 | i | 9% | i | 8% | 7% | 15%
COc1cccc(-n2c(SCC(=O)Nc3ccc4c(c3)OCO4)nc3c([nH]c4ccccc43)c2=O)c1 | i | -29% | i | . | -22% | .
O=C1C2C3C=CC(CC3)C2C(=O)N1c1ccc(Cl)cc1Cl (configuration not stated) | i | 12% | i | -2% | -2% | 0%
Cc1cc(Cl)cc(Br)c1OCCCN1C(=O)NC(C)(C)C1=O | ? | -14% | 18µM* | 5% | -16% | -4%
O=S(=O)(NCCc1nnc2ccc(SCc3cccnc3)nn12)c1ccccc1 | i | -10% | i | 1% | -12% | 1%
Nc1nc(=S)c2n[nH]nc2[nH]1 | ? | ? | i | . | ? | .
COc1cccc(NC(=O)Cc2ccccc2)c1 | i | -14% | i | 1% | -24% | 0%
CC(=O)Oc1ccc(/C=C(\NC(=O)c2ccco2)C(=O)NCc2ccco2)cc1 | ? | -7% | i | 9% | 6% | 2%
CC(C)(C)c1ccc(C(=O)N2CCC2(C)C(=O)Nc2cccc3ccccc23)cc1 (configuration not stated) | i | 23µM* | i | ? | 16µM* | ?
COc1ccc2ncc3c(-c4ccccc4)nn(-c4ccc(C)c(C)c4)c3c2c1 | i | 9.2µM* | i | . | 12µM* | .
CC1(OC(=O)CCc2ccccc2)C(=O)C=C2C=C(c3ccc(C#N)cc3)N(CC3CC3)C=C2C1=O (configuration not stated) | i | ? | ? | ? | 15µM* | -4%
CCC(=O)N1CCc2cc(Br)cc(S(=O)(=O)CCC(=O)NCCc3ccc(Cl)cc3)c21 | i | ? | i | . | -27% | .
CCCc1cc(C(=O)NC2CCCCC2)no1 | i | 12% | i | 1% | -19% | 15%
C(=N\Nc1nc(-c2cccnc2)nc2ccccc12)/c1ccccc1 | i | 16µM* | i | 5% | ? | -5%
Cc1ccc(Cc2c(-c3ccccc3)nc3c(C)cc(Br)cn23)cc1 | i | 10µM* | i | 6% | ? | 11%
CC1CC(C)C[N+](=C2C=C(N3CCCC3)CC(C)(C)C2)C1 (configuration not stated) | 5.8µM* | 0.0082µM* | i | ? | 0.21µM* | 9.2µM*
CS(=O)(=O)c1cccc(C(=O)Nc2cccc(-c3nc4ccccc4[nH]3)c2)c1 | i | ? | i | ? | ? | ?
O=C(COc1ccccc1[N+](=O)[O-])Nc1cccc(Cl)c1N1CCOCC1 | . | 15µM* | . | ? | 16µM* | -14%
CNc1cc[n+](C)c2ccccc12 | i | -20% | ? | . | -2% | .
CCCCn1nnnc1C(CCc1ccccc1)N1CCN(C/C=C/c2ccccc2)CC1 (configuration not stated) | i | 23µM* | i | ? | ? | ?
SMILES | KB-3-1 tox | DT40 TDP1 no CPT | KB-V1 MDR tox | HT1080 IDH1KD tx | DT40 TDP1 CPT | HT1080-NT tox
CCCCc1ncc(CN2CCC(n3nccc3NC(=O)c3ccccc3Cl)CC2)[nH]1 | . | 3% | . | -7% | -22% | -1%
COC(=O)c1cc(OC)c(OC)cc1NCC(=O)Nc1cccc(C(F)(F)F)c1 | i | ? | ? | -10% | -29% | 2%
COCCn1c(C)cc(O)c(C(c2ccccc2)N2CCN(C)CC2)c1=O (configuration not stated) | i | 1% | i | . | -1% | .
COc1cccc(N=Nc2c(N)[nH][nH]c2=O)c1 | i | ? | 18µM* | -2% | -12% | -11%
CN(CC(=O)Nc1cccc(F)c1)C(=O)c1ccccc1CCc1ccccc1 | i | 21µM* | ? | -16% | 15µM* | -22%
O=C(Nc1cccnc1)c1cc(-c2cccnc2)nc2ccc(Br)cc12 | i | ? | i | -1% | ? | -2%
Oc1[nH]c(N=C2N=c3ccccc3=N2)c2ccccc12 | ? | 0.92µM* | ? | ? | 0.58µM* | ?
Cn1c(NCCN2CCCC2)nc2cc(-c3cccc(C(F)(F)F)c3)sc2c1=O | i | ? | i | ? | ? | 21µM*
COc1cccc(NS(=O)(=O)c2ccc3c(c2)CCCN3C(C)=O)c1 | i | ? | 21µM* | -8% | ? | -15%
Cc1onc(-c2ccccc2Cl)c1C(=O)Nc1cccc(-c2nc3ncccn3c2C)c1 | i | ? | 8.2µM* | -8% | ? | -2%
O=C(NC1=NCCS1)c1ccc(F)c(S(=O)(=O)N2CCOCC2)c1 | i | -4% | i | -4% | -5% | -3%
COc1ccc(-c2cc(C(F)(F)F)n3nc(C(=O)O)cc3n2)cc1OC | i | -21% | i | -8% | 4% | -1%
COc1ccc(NC(=O)CN2C(=O)NC(c3ccccc3)(c3ccccc3)C2=O)cc1 | i | ? | i | -12% | ? | -17%
